hDAT+cocaine = human DAT dopamine uptake with cocaine, either direction; Q01959; LLC-PK1 hDAT cells, [14C]-dopamine uptake with cocaine IC80; actives deviate in either direction; B-score at 10 µM; 1.3% of 110,000 active; AID 449768;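 active = Z score or B-score, a plate-position-corrected score, falls beyond the plate's 99.7% confidence bounds, in either direction; inactive = both scores lie inside the 99.7% bounds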;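 note: scored against the spread of the other compound wells on the same plate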
D1 mod = D1 dopamine receptor (human) allosteric modulation; P21728; HEK293 D1, CRE-luciferase, dopamine EC30 potentiation; actives deviate in either direction; B-score at 10 µM; 5.9% of 58,000 active;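 active = luminescence count or its row- and column-corrected plate score outside the 99.7% band of the plate's sample wells, on either side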
Target sequence (P21728 whole entry, looked up): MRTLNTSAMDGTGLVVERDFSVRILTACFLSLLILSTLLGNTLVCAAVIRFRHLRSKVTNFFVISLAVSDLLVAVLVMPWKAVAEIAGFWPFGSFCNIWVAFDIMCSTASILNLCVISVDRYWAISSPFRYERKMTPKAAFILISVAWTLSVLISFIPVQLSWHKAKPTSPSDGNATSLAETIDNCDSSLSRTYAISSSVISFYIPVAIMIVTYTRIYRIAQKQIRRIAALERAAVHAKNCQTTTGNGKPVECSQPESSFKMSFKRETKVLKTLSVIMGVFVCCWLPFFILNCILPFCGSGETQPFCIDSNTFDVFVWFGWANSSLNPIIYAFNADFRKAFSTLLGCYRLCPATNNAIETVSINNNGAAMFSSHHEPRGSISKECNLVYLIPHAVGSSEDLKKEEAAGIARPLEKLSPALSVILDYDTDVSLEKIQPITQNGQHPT
EphB4 antag = EphB4-ephrin-B2 interaction antagonism; P54760; EphB4 LBD / TNYL-RAW-Alexa532 peptide, fluorescence polarization; inhibition, % at 7 µM; 0.15% of 97,000 active;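 active = inhibition above the screen-wide mean inhibition plus 3 SD, cut at about 15% in these data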;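 note: 0% = DMSO wells and 100% = excess unlabeled TNYL-RAW peptide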
D1 PAM confirm = confirmation of human D1 dopamine receptor allosteric modulators; shares compounds with D1 mod; HEK293 D1 CRE-luciferase, dopamine EC30 potentiation; stronger effect = higher value; luminescence at 10 µM; 88% of 2,200 active; AID 642;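 active = luminescence in either of two replicates above the same-plate mean plus 3 SD of the low-dose dopamine control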
D1 ag no DA = activates D1 CRE-luciferase signal without dopamine present | shares compounds with D1 mod | HEK293 D1 CRE-luciferase, luminescence, no dopamine; stronger effect = higher value | luminescence at 10 µM | 0.8% of 1,900 active | AID 646; in the data active = luminescence above about 3900
Isoprot counter = isoproterenol response counter-screen activity for D1 modulators. shares compounds with D1 mod. HEK293 D1 CRE-luciferase, isoproterenol EC30 counter-screen. calls only at 10 µM. 63% of 2,200 active. AID 647;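 active = luminescence in either replicate above plate mean of wells with a partly effective reference agonist dose plus 3 SD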;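 note: isoproterenol raises cAMP through native beta-adrenoceptor Gs so signal bypasses D1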
Starred values were filed as active, the others as inactive; i = inactive; . = no result shown; + = active, no number. Shown is part of a subset that was picked to be rich in hits.

SMILES	hDAT+cocaine	D1 mod	EphB4 antag	D1 PAM confirm	Isoprot counter	others
CNC(=O)CN(c1ccc(F)cc1)S(=O)(=O)c1cc(C)ccc1OC	0.251	.	6.1	.	.
COC(=O)c1c(N)c(C#N)c(C)n1-c1ccccc1	-0.499	3.01*	-10.5	8468*	+	D1 ag no DA=1628
CSc1ncccc1C(=O)OCc1ccccc1F	1.51	10.1*	-12.6	16732*	+	D1 ag no DA=1608
c1ccc(-c2cc(-c3nnc4n3N=C(c3ccc5ccccc5c3)CS4)[nH]n2)cc1	-1.12	.	3.4	.	.
CCn1c(SCC(=O)N2CCCc3ccccc32)nc2cccnc21	0.227	-0.585	8.8	.	.
OC1(c2ccc(Cl)cc2)CCN(Cc2c[nH]c3ccccc23)CC1	-0.732	.	.	.	.
CC1(c2nnc(Cc3ccccc3)o2)CC(c2ccncc2)=NO1 (stereo unspecified)	-0.535	.	.	.	.
OCC[C@@H]1C[C@@H](O)[C@H](O)[C@]2(CCCO2)O1	-0.599	.	.	.	.
CCOC(=O)C1CCN(C(=O)Nc2ccc(Cl)cc2Cl)CC1	.	-0.173	.	.	.
CC(C)Sc1nc2c(c(=O)[nH]c(=O)n2C)n1CCc1ccccc1	-0.748	25.7*	.	24288*	+	D1 ag no DA=1728
CC(=O)O[C@H]1CC(C)(C)C(=C=C/C(C)=C/C=C/C(C)=C/C=C/C=C(C)/C=C/C=C(\C)C(=O)C[C@@]23O[C@]2(C)C[C@@H](O)CC3(C)C)[C@](C)(O)C1	0.0679	.	.	.	.
CC(C)CCNC(=O)C1C2C=CC3(CN(Cc4ccccc4Cl)C(=O)C13)O2 (stereo unspecified)	-0.715	-0.175	2.9	.	.
OCCNc1nc(Nc2ccccc2Oc2ccccc2)nc(N2CCCC2)n1	-0.201	.	.	.	.
COc1ccc(-c2nc(SC)n(C)c(=O)c2C#N)cc1OC	0.00494	.	.	.	.
Cc1nnc2n(Cc3ccccc3)c(=O)c3c4c(sc3n12)CN(Cc1ccccc1)CC4	.	0.697	.	.	.
CCc1nn(CCCC(=O)N2CCc3ccccc3C2)c(=O)c2cc3occc3n12	0.791	2.87*	.	10688*	i	D1 ag no DA=1800
CC(NC(=O)Nc1nnc(C(F)(F)F)s1)(C(F)(F)F)C(F)(F)F	-0.0389	-3.56	-3.3	.	.
CSc1nc(N2CCOCC2)c2ccccc2n1	-0.889	9.41*	5.5	16028*	+
O=C(N1CCOCC1)N1c2ccccc2Sc2ccccc21	0.0329	.	-7.9	.	.
COc1ccc(C(=O)c2ccc(N3CCN(C(=O)c4ccc(F)cc4)CC3)c(F)c2)cc1Br	0.358	.	-4.0	.	.
CCn1c(SCC#N)nc2c(c1=O)C1(CCCC1)Cc1ccccc1-2	-1.21	2.49*	-12.2	7420*	i
c1ccc(-c2nc3nonc3c3nc4ccccc4n23)cc1	-0.578	0.799	.	.	.
Cc1cccc(NC(=O)Cc2coc3ccc4ccccc4c23)n1	0.26	.	9.8	.	.
CCCn1c(N2CCN(CC(=O)c3c[nH]c4ccccc34)CC2)nc2c1c(=O)[nH]c(=O)n2C	1.64	-0.658	-9.4	.	.
COc1cc(NC(=O)c2onc(C)c2Cl)c(OC)cc1Cl	0.195	-0.128	.	.	.
SMILES	hDAT+cocaine	D1 mod	EphB4 antag	D1 PAM confirm	Isoprot counter	others
COc1ccc(C2=CC(=O)CCC2)cc1	0.0474	.	.	.	.
Cn1c(=O)n(Cc2ccccc2)c(=O)c2c1nc1n2CCCN1Cc1ccccc1	-0.0385	0.00533	-7.5	.	.
COc1ccc(NC(=O)CC(C)(C)C)c([N+](=O)[O-])c1	1.29	.	0.0	.	.
CC(C)c1ccc(-c2nc(N3CCCCC3)[nH]c(=O)c2C#N)cc1	-0.239	5.54*	-0.9	19464*	i	D1 ag no DA=1772
COc1cccc(C2c3c(oc4ccc(F)cc4c3=O)C(=O)N2CCCN2CCOCC2)c1 (stereo unspecified)	.	3.76*	.	6980	i	D1 ag no DA=1496
CC(=O)c1c(N)c(C#N)c(C)n1-c1ccc(Br)cc1	0.028	.	2.2	.	.
Cc1n[nH]c(C)c1CCc1nc2c3ccccc3nc(SCC(=O)Nc3ccccc3F)n2n1	0.0276	.	1.1	.	.
CC(C)Cn1c(=O)c2c(c3ccccc31)OC(C)C(=O)N2 (stereo unspecified)	-0.788	4.16*	2.0	7512*	i	D1 ag no DA=1516
Cc1cccc(NC(=O)c2nc[nH]c2C(=O)N[C@@H](Cc2ccccc2)C(=O)OC(C)(C)C)c1	0.81	.	.	.	.
CNS(=O)(=O)c1cccc(C(=O)OCC(=O)C23CC4CC(CC(C4)C2)C3)c1	-1.39	.	3.0	.	.
Cc1nc2scc(-c3cccs3)c2c(=O)n1-n1cccc1	-0.363	4.06*	-8.0	9316*	+	D1 ag no DA=1476
Cc1ccc(-c2cc(C(F)F)n3ncc(C(=O)N4CCN(c5cccc(C)c5C)CC4)c3n2)cc1	0.808	.	-1.7	.	.
Cc1ccc(CNS(=O)(=O)/C=C/c2ccc3c(c2)OCO3)cc1	0.414	.	-4.1	.	.
CCCCOC(=O)c1ccc(NC(=O)c2c(N)n(C)c(=O)[nH]c2=O)cc1	-0.15	.	.	.	.
CCn1nc(NC(=O)c2ccncc2)c2cc3ccccc3nc21	0.985	10.7*	-2.0	15352*	+	D1 ag no DA=1464
CCOC(=O)CNS(=O)(=O)c1c(C)noc1C	-0.692	0.241	-5.5	.	.
Cc1ccc(-c2nc3ccccc3[nH]2)s1	1.55	-2.12	-7.3	.	.
CCCn1c(=O)c(C(=O)NCc2cccnc2)c(O)c2ccccc21	0.281	8.41*	4.5	15012*	+	D1 ag no DA=1692
CCc1nc2sc3ccccc3c(=O)c2c(=O)n1Cc1ccco1	-7.33*	3.43*	.	12936*	i	D1 ag no DA=1700
COC(C)(C)c1cc(C(C)(C)C)nc(N)n1	-0.0196	3.09*	-6.7	10892*	+
COc1ccc(CCNS(=O)(=O)c2cccc(F)c2)cc1OC	0.18	8.13*	-2.0	11924*	+
Nc1c(-c2ccccc2)nc(Cl)nc1-c1ccccc1	0.11	.	-2.6	.	.
Cc1cccc(-c2c3c(=O)n(C)c(=O)n(C)c3cn2-c2ccccc2O)c1	0.84	5.8*	-1.9	9336*	i	D1 ag no DA=1844
Cc1cc(C)cc(C(=O)NC(CC(N)=O)c2ccc(NC3CCCCC3)c([N+](=O)[O-])c2)c1 (stereo unspecified)	-1.07	.	.	.	.
COc1ccccc1OCCSc1nc2ccccc2c(=O)[nH]1	0.00349	0.216	11.5	.	.
SMILES	hDAT+cocaine	D1 mod	EphB4 antag	D1 PAM confirm	Isoprot counter	others
CCc1nc(N)c(C#N)c(-c2ccc(OC)c(OC)c2)c1C	0.138	6.72*	-3.9	11376*	+	D1 ag no DA=1860
COc1ccc(C(=O)Nc2ccccn2)cc1	0.019	.	-4.5	.	.
CCCSc1nc2c(c(=O)[nH]c(=O)n2C)n1Cc1ccc(C)cc1	0.174	-0.0681	9.4	.	.
O=C(Nc1ccc(NC(=S)NC(=O)C(c2ccccc2)c2ccccc2)cc1)c1ccccc1	0.204	.	-1.4	.	.
Cc1cc(NS(=O)(=O)c2ccc(NC(=O)c3ccco3)cc2)nc(C)n1	-0.451	.	-0.4	.	.
COc1cccc2c1OC[C@@H](CO)[C@H]2N(C)C(=O)Nc1ccc(Cl)cc1Cl	.	.	-3.0	.	.
CS(=O)(=O)N1CCN(c2nc3ccccc3s2)CC1	0.075	-0.704	-5.0	.	.
CCOc1cc(/C=N/O)cc(Cl)c1OC	0.105	.	7.5	.	.
COc1ccc(C2C(C(=O)N3CCCC3)CC(=O)N2c2ccc(OC)cc2)cc1 (stereo unspecified)	0.855	0.175	.	.	.
